# Test results: PubChem BioAssay (NCATS)
# Records with an inconclusive call do not appear. Where a call stands in place of a potency, no number is given. A number with no mark means an inactive call. Activity calls are given as the source filed them. Calls follow the shape of the dose curve; as a rule, active = well fitted inhibition curve with a large enough effect; inconclusive = small, poorly fitted or top-dose-only effect; inactive = flat fitted curve, though single readings scatter.
# Assays:
# NIH3T3 [1] = test: Cytotoxic Profiling of Annotated Libraries Using Quantitative High-Throughput Screening (AID 1296008); conditions: Five cell lines viability, CellTiter-Glo ATP luminescence, 48-72 h; max response: active compounds read low
# How it was run: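 Cytotoxicity was measured as CellTiter-Glo ATP luminescence, read after 10 min at room temperature. Compound treatment of the cells lasted 48 or 72 hr at 37 degrees Celsius in a qHTS format.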
# HEK293T = test: qHTS assay to identify novel small-molecules to repurpose for Merkel cell carcinoma treatment (AID 1296009); conditions: MCC and control cell lines, CellTiter-Glo viability, 72 h; at 44.8 µM (top of the series) unless noted
# How it was run: (§1)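 Cell viability, measured as CellTiter-Glo luminescence, was normalized between DMSO and no-cell wells. The cells had been exposed to 8- or 11-point compound dilutions for 72 hr at 37 degree celsius.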
# HACAT = test: as above; conditions: MCC and control cell lines, CellTiter-Glo viability, 72 h; series mostly up to 44.8 µM
# How it was run: as §1
# NIH3T3 [2] = test: as above; conditions: MCC and control cell lines, CellTiter-Glo viability, 72 h; at 44.8 µM (top of the series) unless noted
# How it was run: as §1
# Also: nearly all actives have a fitted effect of over 60% in size.
compound,measurement,setting,value
O=C1NC(Cc2c[nH]c3ccccc23)C(=O)NC1Cc1c[nH]c2ccccc12 (stereo not drawn),max response,NIH3T3 [1],-2.22%
same,outcome,HEK293T,inactive
CC1OC(OC2C(C)OC(OC3C(O)C(CO)OC(O[C@H]4CC[C@@]5(C)C(CC[C@]6(C)C5CC=C5C7[C@@H](C)[C@H](C)CC[C@]7(C(=O)O)CC[C@]56C(=O)O)C4(C)C)C3O)C(O)C2O)C(O)C(O)C1O (stereo partly drawn),outcome,NIH3T3 [1],inactive
same,outcome,HACAT,inactive [at 9.27 µM]
same,outcome,NIH3T3 [2],inactive [at 9.27 µM]
CC1C=CC2CCCCC2C1CCC1CC(O)CC(=O)O1 (stereo not drawn),max response,NIH3T3 [1],-16%
same,outcome,HEK293T,inactive
CCNCc1nc2c(N)nc3ccccc3c2n1CC(C)(C)O,outcome,NIH3T3 [1],inactive
same,Potency,HACAT,inactive
same,outcome,NIH3T3 [2],inactive
CCCC(=O)O[C@@H]1[C@@H]2[C@@H](OC(C)=O)[C@]3(C)C(=O)[C@H]4[C@@H](OC(C)=O)C(C)(C)C[C@H]4[C@]3(C)C(=O)[C@@]2(OC(C)=O)C[C@@H]1C,outcome,NIH3T3 [1],inactive
same,Potency,HACAT,inactive
same,outcome,NIH3T3 [2],inactive [at 17.4 µM]
C=C(C(=O)O)C1CCC2(C)CCCC(C)(O)C2C1 (stereo not drawn),outcome,NIH3T3 [1],inactive
same,Potency,HACAT,inactive
same,outcome,NIH3T3 [2],inactive
CC/C=C\CCO[C@@H]1O[C@H](CO[C@@H]2OC[C@H](O)[C@H](O)[C@H]2O)[C@@H](O)[C@H](O)[C@H]1O,max response,NIH3T3 [1],-20.8%
same,outcome,HEK293T,inactive
CCCCOC(=O)NC(=O)C1c2ccccc2Oc2ccccc21,max response,NIH3T3 [1],-5.65%
same,outcome,HEK293T,inactive
OC1CCC(Nc2ncc3nc(Nc4c(F)cc(F)cc4F)n([C@H]4CCOC4)c3n2)CC1 (stereo partly drawn),max response,NIH3T3 [1],3.11%
same,outcome,HEK293T,inactive
C=C[C@H]1C(O[C@@H]2O[C@H](CO)[C@@H](O)[C@H](O)[C@H]2O)OC=C2C(=O)N3CCc4c([nH]c5ccccc45)C3CC21 (stereo partly drawn),max response,NIH3T3 [1],2.27%
same,outcome,HEK293T,inactive [at 17.4 µM]
C=C(C(=O)OC)C1C(O)CC2(C)C(=O)CCC(O)(CO)C2C1O (stereo not drawn),outcome,NIH3T3 [1],inactive
same,outcome,NIH3T3 [2],inactive
CC(C)=CCC[C@](C)(O)[C@H]1CC[C@]2(C)[C@@H]1[C@H](O)CC1[C@@]3(C)CC[C@H](O)C(C)(C)[C@@H]3[C@@H](O[C@@H]3O[C@H](CO)[C@@H](O)[C@H](O)[C@H]3O[C@@H]3O[C@H](CO)[C@@H](O)[C@H](O)[C@H]3O)C[C@]12C (stereo partly drawn),outcome,NIH3T3 [1],inactive
same,outcome,NIH3T3 [2],inactive [at 17.4 µM]
